In PubChem BioAssay AID540333 (Southern Research Specialized Biocontainment Screening …, 2011):
Screen size: about 10,000 compounds; about 320 (3.2%) were called active. No stated cut-off is given here; in the data, active means CPE inhibition mostly above about 9.1% (no sharp cut-off); inactive means mostly below about 7.2%. The sample as a whole holds a higher share of actives than the screen did.

Assay: antivirals protecting cells from dengue CPE – CPE readout, HTS (AID 540333)
Settings: Dengue virus CPE inhibition in host cells, at 20 µM; hits give high values
In the case of `Cc1cccc(C)c1-n1c(SCC(=O)N2CC(=O)Nc3ccccc32)nc2ccccc2c1=O`, the CPE inhibition is reported as 1.7% (inactive).
For `CCN(Cc1ccccc1)c1ccc(/C=N/N=C(N)N)cc1`, the CPE inhibition was “inactive”.
In the case of `Cn1c(=NC(=O)c2ccccc2[N+](=O)[O-])sc2cc(S(C)(=O)=O)ccc21`, the CPE inhibition is reported as 2.59% (inactive).
With `CCOC(=O)C1=C(C)N(Cc2ccccc2)C(=O)NC1c1ccccc1OS(=O)(=O)c1ccccc1[N+](=O)[O-]` (stereo not given) the CPE inhibition was 14.2% (active).
With `Cc1ccc(C)c(NC(=O)COC(=O)c2cccc3c2C(=O)c2ccccc2C3=O)c1` the CPE inhibition was 0.805% (inactive).
For `Cc1nn(-c2ccccc2)c(C)c1/C=N/NC(=O)CSc1nnc(SCc2cccc3ccccc23)s1`, the CPE inhibition was 4.67% (inactive).
With `O=C1S/C(=C/c2ccccc2)C(=O)N1CC(O)Cn1c2ccccc2c2ccccc21` (stereo not given) the CPE inhibition was 16.2% (active).
In the case of `Cc1ccc(N=Nc2ccc(O)c3ncccc23)cc1`, the CPE inhibition is reported as 0.345% (inactive).
In the case of `O=C(CNC(=O)C12CC3CC(CC(C3)C1)C2)N1CCN(S(=O)(=O)/C=C/c2ccccc2)CC1`, the CPE inhibition is reported as 0.155% (inactive).
With `O=C1NC(=O)C(CC(=O)N(Cc2cccs2)C2(C(=O)NC3CCCC3)CCCCC2)N1` (stereo not given) the CPE inhibition was 0.025% (inactive).
For `O=C1C2C(c3ccccc3)=NN(c3ccccc3)C2C(=O)N1c1ccccc1` (stereo not given), the CPE inhibition was “inactive”.
For `Cc1cc(C)n(C(=O)c2ccc([N+](=O)[O-])cc2[N+](=O)[O-])n1`, the CPE inhibition was 0.325% (inactive).
For `CC12CCC(C/C1=N\N=C1\NC(=O)/C(=C\c3ccc(Cl)cc3)S1)C2(C)C` (stereo not given), the CPE inhibition was 12.2% (active).
With `COc1ccc(-c2c(-c3cc(OC)cc(OC)c3)n(C)c3ccc(-c4ccc(N(C)C)nc4)cc23)cc1` the CPE inhibition was 0.63% (inactive).
With `CCOC(=O)CN1C(=O)N[C@@H](c2ccco2)C(C(C)=O)=C1C` the CPE inhibition was 1.53% (inactive).
For `COc1ccc(NCc2ccccc2[N+](=O)[O-])cc1OC`, the CPE inhibition was 1.54% (inactive).
In the case of `Cn1cc(C(=O)N2CCc3ccccc32)cn1`, the CPE inhibition is reported as “inactive”.
For `COc1ccc(-c2cn(-c3ccccc3)c3[n+]2CCS3)cc1`, the CPE inhibition was 7.46% (inactive).
In the case of `Fc1ccc2nc(Nc3nc4c(F)cc(F)cc4s3)sc2c1`, the CPE inhibition is reported as 1.16% (inactive).
In the case of `O=C(NC(=S)N1CCN(c2ccc([N+](=O)[O-])cc2)CC1)c1ccccc1F`, the CPE inhibition is reported as 1.42% (inactive).
For `Cc1ccc(Cl)cc1NC(=O)c1ccc(NC(=O)CCC(=O)O)cc1`, the CPE inhibition was 0.84% (inactive).
For `COc1cc(C(=O)NC(=S)N(CCc2ccccc2)CCc2ccccc2)cc(OC)c1OC`, the CPE inhibition was “inactive”.
In the case of `CCO[C@H]1OC(C(N)=O)=C[C@@H](C(C)(C)C)[C@@H]1CCCO`, the CPE inhibition is reported as “inactive”.
For `CCCCNC(=O)c1onc(CSc2ccc(F)c(F)c2)c1C(=O)NCCCC`, the CPE inhibition was 11.5% (active).
In the case of `COc1ccc(C2C3CCCCC3(O)CCN2C(=O)c2cccs2)cc1` (stereo not given), the CPE inhibition is reported as 2.42% (inactive).
With `COC(=O)CNC(c1ccccc1)c1cc(C)ccc1NC(=O)c1cccc(Cl)c1` (stereo not given) the CPE inhibition was 3.54% (inactive).
With `C[C@]12C(=O)N(c3ccc(F)cc3)C(=O)N1[C@H]1c3ccccc3OC[C@@H]1[C@H]2c1ccccc1` the CPE inhibition was 1.73% (inactive).
For `CCC(C)c1ccccc1NC(=O)COC(=O)c1ccc2[nH]c3c(c2c1)CCCC3` (stereo not given), the CPE inhibition was 25.9% (active).
With `CCn1c(SCC(=O)N2c3ccccc3CCc3ccccc32)nnc1-c1ccc(OC)cc1` the CPE inhibition was 1.05% (inactive).
With `Cc1cc(/C=N\NC(=O)CC(=O)NC2CCCCC2)c(C)n1-c1cccc(Cl)c1Cl` the CPE inhibition was 22.7% (active).
For `Cc1cc(NC(=O)/C=C/c2ccc(Cl)cc2)no1`, the CPE inhibition was “inactive”.
For `Cc1nn(-c2ccccc2)c(N2CCCC2)c1/C=N/NC(=O)c1ccccc1O`, the CPE inhibition was “inactive”.
With `CCOC(=O)c1c(NC(=O)CN2C(=O)NC3(CCCCC3)C2=O)sc(C)c1-c1ccc(C)cc1` the CPE inhibition was 9.96% (inactive).
For `Cc1nn(-c2ccccc2)c(Cl)c1/C=C(\C#N)C(=O)NC(C)C`, the CPE inhibition was 20% (active).
For `CN(CC(=O)Nc1ccccc1Cl)C(=O)CSc1nc2ccccc2s1`, the CPE inhibition was “inactive”.
In the case of `COC(=O)c1cnn(-c2nc(OC)cc(OC)n2)c1C`, the CPE inhibition is reported as 0.205% (inactive).
With `COc1cccc(OCCOCCOc2ccc(C)cc2[N+](=O)[O-])c1` the CPE inhibition was “inactive”.
For `Cc1ccc(C(O)(C(=O)NNc2ccc3ccccc3n2)c2ccc(C)cc2)cc1`, the CPE inhibition was “inactive”.
With `Cc1ccc(CN2CCN(CC(=O)N/N=C/c3c[nH]c4ccccc34)CC2)cc1` the CPE inhibition was 0.79% (inactive).
For `CSc1ccc(/C=C(\C#N)C(=O)NC2CCCCC2C)cc1` (stereo not given), the CPE inhibition was 18.5% (active).
With `CC(C)(C)OC(=O)N[C@H](C(=O)OC(C)(C)C)c1ccc2ccccc2c1` the CPE inhibition was 0.425% (inactive).
For `Cc1ccc(CCc2nnc(SCC(=O)Nc3ccccc3Cl)n2-c2ccccc2)o1`, the CPE inhibition was 0.905% (inactive).
For `COc1cc(OC)cc(-c2c(-c3cccs3)c3cc(-c4cccc5[nH]ccc45)ccc3n2C)c1`, the CPE inhibition was 11.7% (active).
With `CC1CCCCN1CC(=O)Nc1ccccc1Sc1ccccc1` (stereo not given) the CPE inhibition was 18.4% (active).
With `CCn1cc([N+](=O)[O-])c(C(=O)N2N=C(c3ccccc3)CC2c2ccc([N+](=O)[O-])cc2)n1` (stereo not given) the CPE inhibition was 1.99% (inactive).
In the case of `Cc1ccc(/C=N/n2c(C)cc(C)c(C#N)c2=O)o1`, the CPE inhibition is reported as 1.26% (inactive).
In the case of `S=C(NCCc1ccccc1)Nc1ccc(Br)cc1`, the CPE inhibition is reported as 3.17% (inactive).
In the case of `Nn1cnc2c(c1=O)C1(CCCCC1)Cc1ccccc1-2`, the CPE inhibition is reported as 0.27% (inactive).
For `CCOC(=O)c1c(C(F)(F)F)cc(-c2ccc(F)cc2)nc1C`, the CPE inhibition was “inactive”.
For `COc1ccc(NC(=S)N(CCN(C)C)C(C)c2ccco2)cc1` (stereo not given), the CPE inhibition was 1.96% (inactive).
With `NS(=O)(=O)c1ccc(NC(=S)NCc2ccccc2Cl)cc1` the CPE inhibition was 1.7% (inactive).
For `COc1ccc(CC(=O)NNc2ncnc3c2cnn3-c2ccc(C)cc2)cc1OC`, the CPE inhibition was 2.76% (inactive).
For `CC(C)(C)c1ccc(C(=O)NCc2nnc(SCC(=O)N3CCCc4ccccc43)n2-c2ccccc2)cc1`, the CPE inhibition was 5.59% (inactive).
With `COc1ccc([C@H]2CC(=O)C=C(c3ccccc3)C2)cc1` the CPE inhibition was 3.05% (inactive).
In the case of `COc1cc2c(cc1OC)CN(c1ccc([N+](=O)[O-])cc1C#N)CC2`, the CPE inhibition is reported as 0.37% (inactive).
With `COC(C(=O)Nc1ccc(Cl)cc1C)c1ccccc1` (stereo not given) the CPE inhibition was 1.5% (inactive).
In the case of `COc1ccc(/C=C(\C#N)C(=O)OCC(=O)Nc2c(C)cccc2C)cc1`, the CPE inhibition is reported as “inactive”.
In the case of `C=CCn1c(SCC(=O)c2[nH]c(C)c(C(=O)OCC)c2C)nc2scc(-c3ccc(OC)cc3)c2c1=O`, the CPE inhibition is reported as “inactive”.
In the case of `Cc1c(Cl)cccc1NC(=S)NCc1cccn1C`, the CPE inhibition is reported as 0.255% (inactive).
For `O=C(O)c1cccc(-c2nc3ccccc3[nH]2)c1`, the CPE inhibition was 0.345% (inactive).
For `COc1cc(NC(=S)NC(=O)CC(C)C)ccc1NC(=O)c1cc2ccccc2o1`, the CPE inhibition was 0.02% (inactive).
For `Cc1ccc(CN2CCc3c(OCc4ccc(F)cc4)cccc3C2=O)cc1`, the CPE inhibition was 23.2% (active).
In the case of `O=C(COC(=O)c1ccccc1C(=O)c1ccc(Cl)cc1)NCCc1ccccc1`, the CPE inhibition is reported as 5.59% (inactive).
In the case of `C=CCn1c(SCc2ccc(C(=O)Nc3nccs3)cc2)nnc1-c1ccc(C)c(Cl)c1`, the CPE inhibition is reported as 0.44% (inactive).
With `N#Cc1ccc(C23CC4(C2)[C@H](CN(P(=O)(c2ccccc2)c2ccccc2)[C@@H]4c2ccccc2)C3c2ccc(Cl)nc2)cc1` (stereo not given in full) the CPE inhibition was 18.1% (active).
In the case of `COc1ccc(NC(=O)Nc2cccc([N+](=O)[O-])c2)cc1Cl`, the CPE inhibition is reported as 0.865% (inactive).
In the case of `Cc1ccc(-c2nc(N)sc2CC(=O)OCC(=O)NC2CCCC(C)C2C)cc1` (stereo not given), the CPE inhibition is reported as 0.74% (inactive).
With `CCn1cc([N+](=O)[O-])c(C(=O)N2N=C(c3ccc(O)c(OC)c3)CC2c2ccccc2O)n1` (stereo not given) the CPE inhibition was 2.17% (inactive).
For `Cc1ccc(S(=O)(=O)N(CC(=O)Nc2ccccc2-c2ccccc2)c2ccc(C)cc2C)cc1`, the CPE inhibition was 10.8% (inactive).
For `CC1CCCCC1NC(=S)NC(=O)c1ccccc1Br` (stereo not given), the CPE inhibition was 0.915% (inactive).
For `CC(C(=O)NC1CCCc2ccccc21)N1CCN(c2ccc(F)cc2)CC1` (stereo not given), the CPE inhibition was 0.305% (inactive).
In the case of `COC(=O)c1ccc(CSc2nnc(NC(=O)C3CC(=O)N(Cc4ccc(C)cc4)C3)s2)cc1` (stereo not given), the CPE inhibition is reported as 0.19% (inactive).
With `Cc1cccc(-n2c(C)cc(/C=C3\C(=N)N4N=C(CC(C)C)SC4=NC3=O)c2C)c1` the CPE inhibition was 0.575% (inactive).
For `COc1ccccc1NC(=O)c1ccc(NS(=O)(=O)c2ccc(F)c(Cl)c2)cc1`, the CPE inhibition was “inactive”.
For `O=C1CC(c2ccccc2)Sc2nc(-c3ccccc3)c(-c3ccccc3)n21` (stereo not given), the CPE inhibition was “inactive”.
In the case of `Cc1cc(C)nc(N/N=C/C2=C(N3CCOCC3)C(=C\c3ccc(Cl)cc3)/CC2)n1`, the CPE inhibition is reported as 15.6% (active).
For `CCOC(=O)[C@H]1[C@H]2COc3ccc(Cl)cc3[C@@H]2N2C(=O)c3cc(C)ccc3NC(=O)[C@@]12C`, the CPE inhibition was 12.9% (active).
For `CCOC(=O)CSc1ncnc2c1c(-c1ccccc1)cn2-c1ccc(OC)cc1`, the CPE inhibition was 2.07% (inactive).
For `Cc1cc(C)nc(NS(=O)(=O)c2ccc(NC(=O)C3(c4ccccc4)CCCC3)cc2)n1`, the CPE inhibition was “inactive”.
With `Cc1ccc(NC(=O)CSc2ccccc2NC(=O)c2ccccc2)cc1Cl` the CPE inhibition was 2.96% (inactive).
With `O=C1S/C(=C\c2ccccc2)C(=O)N1CC(O)Cn1c2ccccc2c2ccccc21` (stereo not given) the CPE inhibition was “inactive”.
In the case of `CCn1c(SCC(=O)Nc2ncc(C(F)(F)F)cc2Cl)nnc1-c1cccc(C)c1`, the CPE inhibition is reported as 0.415% (inactive).
In the case of `Cc1ccc(OCC(=O)Nc2ccccc2Sc2ccc(Cl)cc2)c([N+](=O)[O-])n1`, the CPE inhibition is reported as 13.9% (active).
For `CCOc1ccc(-c2cn(-c3cccc(SC)c3)c(=O)[nH]2)cc1`, the CPE inhibition was 0.42% (inactive).
In the case of `O=C(Nc1nc(-c2ccc(-c3ccccc3)cc2)cs1)C1=COCCO1`, the CPE inhibition is reported as 1.39% (inactive).
For `CCNC(=O)c1cc(Cl)ccc1OC`, the CPE inhibition was 0.845% (inactive).
For `CCCn1c(SC(C(=O)Nc2cccc(OC)c2)c2ccccc2)nc2ccccc2c1=O` (stereo not given), the CPE inhibition was 0.175% (inactive).
In the case of `CCOC(=O)c1c(-c2ccc(F)cc2)csc1NC(=O)CCN1C(=O)c2ccccc2C1=O`, the CPE inhibition is reported as 1.4% (inactive).
With `O=C(Cn1c(COc2ccc(Cl)cc2)nc2ccccc21)NCC(F)(F)F` the CPE inhibition was “inactive”.
In the case of `Cc1cc(C)cc(NC(=O)C(c2ccccc2)N2CCCC2)c1` (stereo not given), the CPE inhibition is reported as 0.92% (inactive).
